Screening results from PubChem BioAssay.
Hits are enriched below; roughly 2.8% of the tested compounds scored in any of these assays.
Peg3 promoter = inhibitors of Peg3 promoter; 360,000 tested, 1.7% active; HeLa PEG-Prom luciferase reporter, luminescence, overnight; AID 588405; inhibition, % at 20 µM;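 active = inhibition of at least 50% at 20 µM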
KKLEB cytotox = counter-screen for CF NF-kB inhibitors: cytotoxicity; activity change (cytotoxicity), % at 5 µM; AID 602141; 360,000 tested, 0.36% active; KKLEB CF airway cells viability, ATPlite luminescence, overnight; hits give low values; cells stimulated with P. aeruginosa culture filtrate;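 active = corrected activity change at or below -50% at 5 µM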
HIF-2a block = HIF-2a inhibition; AID 624352; 360,000 tested, 0.72% active; inhibition, % at 18.8 µM; 786-0 RCC cells HIF-2a reporter, luciferase luminescence, overnight;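 active = inhibition of the luminescence signal of 40% or more relative to plate controls, in a single-dose primary screen at 18.75 µM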
CF NFkB block = cystic fibrosis NF-kB activation inhibition; inhibition, % at 5 µM; 360,000 tested, 0.86% active; KKLEB NF-kB-GFP reporter, PAF-induced, GFP fluorescence overnight; AID 588850;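 active = at least 50% inhibition at 5 µM, scaled per plate between neutral and stimulator controls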;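 note: PAF is a Pseudomonas aeruginosa culture filtrate used as stimulus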
MITF TRPM1 inh = reduces MITF-dependent TRPM1 promoter luciferase signal; SK-MEL-5 TRPM1 promoter luciferase, 24 h; inhibition, % at 12.5 µM; 330,000 tested, 0.83% active; AID 488899;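 active = mean inhibition across replicates of 60% or more, whatever share of single replicates reaches that level; inconclusive = some that reach 60%, reason not given; inactive = mean inhibition across replicates below 60%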
Shn3 3UTR inh = Schnurri-3 reporter inhibition in Clone20 osteoblasts; Clone20 osteoblast Shn3 3'UTR firefly luciferase, 24 h; inhibition, % at 12.5 µM; 360,000 tested, 0.52% active; AID 588674;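 active = mean inhibition of at least 75% with every replicate also reaching 75%; inconclusive = mean inhibition at least 75% but some replicate below; inactive = mean inhibition below 75%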
Of the large screens only hits and unclear results are named; the others gave an inactive call; ! = a repeat was not active.

CC1CCC(C(C)C)C(OCC(O)CNC(C)(C)C)C1 (stereo not drawn)	none
COc1ccc(/C=C2\SC(=S)N(CCC(=O)Nc3ccccc3C(=O)O)C2=O)cc1	HIF-2a block 71
Cc1ccccc1NC1=C/C(=N\S(=O)(=O)c2ccc(C(=O)O)cc2)c2ccccc2C1=O	Peg3 promoter 101, KKLEB cytotox -56, HIF-2a block 56, CF NFkB block 100
CN1/C(=C\C=N\NC(=O)c2ccc(O)cc2)C(C)(C)c2ccccc21	Shn3 3UTR inh 88
COc1ccc(Nc2nc(N3CCCC3)c3ccccc3n2)cc1	Peg3 promoter 60, Shn3 3UTR inh 87
C=CCn1c(SCC(=O)Nc2ccccc2C)nc(O)cc1=O	none
COc1ccc(OC)c(S(=O)(=O)N2c3ccccc3CC2C)c1 (stereo not drawn)	Peg3 promoter 56
O=C1c2ccccc2C(=O)c2c(/C=C/N3CCCCC3)ccnc21	MITF TRPM1 inh 95
C#CCOCCOCCOCCNc1nc(N2CCOCC2)nc(N2CCN(C(=O)CCCCCCCCCCNC(=O)[C@@H](CCSC)n3cc(CCO)nn3)CC2)n1	none
O=C(Nc1ccc(F)cc1)c1nn(-c2ccccc2)c(=O)cc1Cl	Peg3 promoter 99
COc1ccccc1OCC(=O)N/N=C/C=C/c1ccc([N+](=O)[O-])o1	MITF TRPM1 inh 76
O=C(O)CN1C(=O)/C(=C\c2cc([N+](=O)[O-])ccc2OCc2ccccc2Cl)SC1=S	none
CC1=C(/C=C/C(=O)O)C(C)(C)CCC1	none
Cn1c(-c2ccccc2)cc2ccccc21	none
O=C(N/N=C/c1ccc(O)cc1O)c1ccc(CN2C(=O)c3cccc4cccc2c34)cc1	Shn3 3UTR inh 94
CC1(C)CC(=O)C=C(c2cccc(Br)c2)C1	none
Cc1cc(NC(=O)c2cccc(Br)c2)n[nH]1	Peg3 promoter 70
CC[C@H](C)Cc1cn([C@@H](CCCCNC(=O)OC(C)(C)C)C(=O)NCCCCCCCCCCC(=O)N2CCN(C(=O)OC(C)(C)C)CC2)nn1	MITF TRPM1 inh 68.2
O=C(CCCCCNc1nc(=S)[nH]c2ccccc12)NCCc1c[nH]c2ccccc12	Peg3 promoter 51
CC(C)c1ccc(NC(=O)C2CSC3(C)CCC(=O)N23)cc1 (stereo not drawn)	none
Cc1noc(C)c1C(=O)Nc1nccs1	none
CCNC(=O)COc1ccc(/C=C2\COc3ccccc3C2=O)cc1OC	Peg3 promoter 71
CC(C)c1ccc(N2C(=NC(=O)C3CC3)SC3CS(=O)(=O)CC32)cc1 (stereo not drawn)	none
C=CCN1C(=O)/C(=C\c2cc(Br)c(OCc3ccccn3)c(OC)c2)SC1=S	CF NFkB block 50
COc1cccc(/C=N/Nc2ncnc3scc(-c4ccccc4)c23)c1O	Peg3 promoter 60, MITF TRPM1 inh 70, Shn3 3UTR inh 85
Cc1nn(-c2ccccc2)c2nc(N)c(C#N)c(-c3ccc(F)cc3)c12	Peg3 promoter 91
Cc1onc(-c2ccccc2)c1C(=O)Nc1ncc([N+](=O)[O-])s1	none
NC(Cc1ccc(Cl)cc1)c1csc(Nc2ccc(C(F)(F)F)cn2)n1 (stereo not drawn)	Peg3 promoter 101 (no result: MITF TRPM1 inh)
Cc1cccn2c(=O)c3cc(C(=O)NC4CCCC4)c(=N)n(CCc4ccccc4)c3nc12	Peg3 promoter 69
Clc1ccc2nc(-c3ccco3)c(Cc3ccccc3)n2c1	none (no result: MITF TRPM1 inh)
CCC(C)Sc1cc(-c2nc3cc(C)ccn3c2NC2CCCCC2)ccc1OC (stereo not drawn)	none
COC(=O)C(C)(C(=O)OC)c1ccc([N+](=O)[O-])cn1	none
Cc1ccc(S(=O)(=O)NCC(=O)NCCc2c[nH]c3ccccc23)cc1C	none
O=C(Nc1nc2cc(Cl)ccc2s1)C1CCCN(S(=O)(=O)c2cccc3cccnc23)C1 (stereo not drawn)	Peg3 promoter 60
CCNC(=O)C1(C)CCN(C(=O)c2ccccc2C(F)(F)F)C1 (stereo not drawn)	none (no result: MITF TRPM1 inh)
CCOc1ccc(-c2nnc(SCC(=O)Nc3ccc4c(c3)c3ccccc3n4CC)n2N)cc1	MITF TRPM1 inh 78
CCc1nc(Nc2ccccc2F)c2oc3ccccc3c2n1	none
CCN(CC)S(=O)(=O)c1cccc(C(=O)N/N=C/c2cccc(O)c2O)c1	Shn3 3UTR inh 90
OC1COCOC1C(O)C1OCOCC1O (stereo not drawn)	none
COc1ccccc1C(=O)Nc1ccc2c(c1)nc1n2CCN(C2CCCCC2)C1	none
COc1ccc(-c2csc(N3CCN(c4cc(C)nc5ccccc45)CC3)n2)cc1OC	Peg3 promoter 100, MITF TRPM1 inh 73
C[C@@H]1CN([C@H](C)CO)C(=O)c2cc(NS(=O)(=O)c3ccc(F)cc3)ccc2O[C@@H]1CN(C)Cc1ccc(Cl)c(Cl)c1	Peg3 promoter 52.4
Cc1ccc(NC(=S)NNC(=S)Nc2cccc(C(F)(F)F)c2)cc1	none (no result: Shn3 3UTR inh)
Cc1c(O)cccc1C(=O)N[C@@H](CSc1ccccc1)[C@H](O)CN1C[C@H]2CCCC[C@H]2C[C@H]1C(=O)NC(C)(C)C	Peg3 promoter 77!
COc1cccc2c1C(=O)c1c(O)c3c(c(O)c1C2=O)CC(O)(C(=O)CO)CC3OC1CC(N(C)C)C(O)C(C)O1 (stereo not drawn)	Peg3 promoter 93, CF NFkB block 76, MITF TRPM1 inh 69, Shn3 3UTR inh 97
COc1cccc(-n2c(SCC(=O)N3CCc4ccccc43)nnc2-c2c[nH]c3ccccc23)c1	Peg3 promoter 101, KKLEB cytotox -58, CF NFkB block 60
O=C1c2ccccc2C(=O)c2c(NCCCN(CCO)CCO)cccc21	Peg3 promoter 58.6
COc1ccc(CN(C)C(=O)c2cccc(NC(=O)CC3SC(N4CCCCC4)=NC3=O)c2)c(OC)c1 (stereo not drawn)	Peg3 promoter 54, MITF TRPM1 inh 63
COCC(=O)OC1CCn2c1nc1c2C(=O)C(C)=C(NC(C)=O)C1=O (stereo not drawn)	Peg3 promoter 85, KKLEB cytotox -68, CF NFkB block 91, MITF TRPM1 inh 86, Shn3 3UTR inh 89
CC(C)CCNC(=O)C(c1ccncc1)N(Cc1cccs1)C(=O)Cn1nnc(-c2ccc(F)cc2)n1 (stereo not drawn)	MITF TRPM1 inh 76
CCCCC(Nc1ncnc2ccccc12)C(=O)O (stereo not drawn)	none
c1ccc(CNc2nc(NCC3CC3)nc3cc(-c4ccccc4)sc23)cc1	Peg3 promoter 83 (no result: MITF TRPM1 inh)
Cc1cc(C(=O)NNC(=O)c2ccc(NC(=O)CC#N)cc2)c(C)o1	none
COc1ccc(-c2csc(NC(=O)C3CCCCN3S(=O)(=O)c3ccccc3)n2)cc1 (stereo not drawn)	none
CCOC(=O)N1CCN(C(=O)c2cc(COc3ccc4ncccc4c3)on2)CC1	Shn3 3UTR inh inconclusive
COc1ccccc1C(=O)OCCNC(=O)Cn1cnc2c1c(=O)n(C)c(=O)n2C	none
CCNC(=S)NNC(=O)c1cc(Br)cs1	none
COc1ccc(C)cc1S(=O)(=O)n1c([N+](=O)[O-])cnc1C	none
